Compound activity (PubChem)
eIF4E-4G inh: inhibitors of eIF4E and eIF4G interaction in translation initiation. P63073+Q04637. TR-FRET eIF4E-eIF4GI(517-606) binding, 2 h. inhibition, % at 21.7 µM. 220,000 tested, 0.37% active. AID 782;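 active = inhibition above about 30%, limit read from the data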;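 also: 0% = full FRET control wells and 100% = background wells lacking eIF4GI fragment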
EBV gp42 block: EBV gp42 inhibition; Q1HVG2; Fluorescence polarization binding assay, mP read-out; inhibition, % (tested at 21.74 µM); 220,000 tested, 0.42% active; in the data active = inhibition above about 50%
Target sequence (Q1HVG2 whole entry, looked up): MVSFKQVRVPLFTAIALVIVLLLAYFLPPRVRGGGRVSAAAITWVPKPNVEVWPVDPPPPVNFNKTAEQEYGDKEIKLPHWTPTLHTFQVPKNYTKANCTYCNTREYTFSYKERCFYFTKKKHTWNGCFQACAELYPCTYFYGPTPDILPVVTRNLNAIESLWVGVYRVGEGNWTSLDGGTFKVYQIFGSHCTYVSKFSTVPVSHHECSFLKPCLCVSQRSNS
PABP polyA inh: blocks human PABP binding to poly(A) RNA | P11940 | fluorescence polarization | calls only at 35 µM | 290,000 tested, 1% active | AID 2014;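 also: calls also rest on retests at 20 µM and on dose response follow-up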
PABP1 MLLE inh: blocks PAM2 peptide binding to the PABP1 MLLE domain; P11940; GST-MLLE / FITC-PAM2 fluorescence polarization; inhibition, % at 20 µM; 360,000 tested, 0.36% active; AID 588489; in the data active = inhibition above about 35%, passing the limit was not always enough;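 also: plate controls were DMSO wells with GST-MLLE for no effect and wells lacking GST-MLLE protein for full effect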
eIF4H FP inh: inhibitors of RNA binding by human eIF4H. inhibition, % at 35 µM. eIF4H fluorescence polarization binding assay. 290,000 tested, 0.94% active. Q15056. AID 2012;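 also: calls also rest on retests at 20 µM and on dose response follow-up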
* hit, by the source's call; [ ] = dose if it differs, or a comment. Only some compounds are listed: those with a hit (about 1.7% of all), similar ones and a draw of the others. Unless noted, no rule for the calls is given here.

`CCOC(=O)c1c(-c2ccccc2)csc1NC(=O)C1CCCO1` (configuration not stated) gave eIF4E-4G inh 5, EBV gp42 block -6, PABP polyA inh inactive, PABP1 MLLE inh 39* and eIF4H FP inh -2.
For O=C(CSc1nc(-c2ccccc2)cs1)NC(=O)NCc1ccco1 the results were eIF4E-4G inh -7, EBV gp42 block -18, PABP polyA inh inactive, PABP1 MLLE inh -1 and eIF4H FP inh 1.
`Cn1c(CCC(=O)O)nc2cc(S(=O)(=O)N3CCCCC3)ccc21` gave PABP1 MLLE inh 39*.
`COc1ccc(CC(=O)Nc2cccc(-c3ccc4nncn4n3)c2)cc1OC` gave eIF4E-4G inh -5, EBV gp42 block 6, PABP polyA inh inactive, PABP1 MLLE inh 9 and eIF4H FP inh -15.
`C=CCOn1c(=O)c(-c2ccccc2)[n+]([O-])c2ccccc21` gave eIF4E-4G inh 1, EBV gp42 block -4, PABP polyA inh inactive, PABP1 MLLE inh -14 and eIF4H FP inh 5.
For CC(C)(C)NC(=O)C1(C)CCC(=O)N1CCCn1ccnc1 (configuration not stated) the results were PABP1 MLLE inh 2.
`Cn1c(-c2ccc(C=O)s2)nc2c3ccccc3c3ccccc3c21` gave eIF4E-4G inh -47, EBV gp42 block 94*, PABP polyA inh inactive, PABP1 MLLE inh 53 and eIF4H FP inh 130.
Screening Cn1c(NCc2cccnc2)nc2cc(-c3ccc(C(=O)N4CCOCC4)cc3)sc2c1=O returned PABP1 MLLE inh 6.
O=C(CCCN1C(=O)/C(=C/c2ccco2)SC1=S)Nc1ccccc1C(=O)O was read as eIF4E-4G inh 3, EBV gp42 block -12, PABP polyA inh active, PABP1 MLLE inh 8 and eIF4H FP inh 100*.
Screening OCCNCCSc1nc(C2CCCCC2)n(-c2ccccc2Cl)n1 returned eIF4E-4G inh -8, EBV gp42 block -3, PABP polyA inh inactive, PABP1 MLLE inh 1 and eIF4H FP inh 4.8*.
Cc1cc(=O)oc(C)c1C(=O)Nc1ccc2ncccc2c1 was read as eIF4E-4G inh 5, EBV gp42 block 72*, PABP polyA inh inactive, PABP1 MLLE inh 42 and eIF4H FP inh 125*.
For CCOC(=O)CC(=O)CSc1nc(-c2cccnc2)ccc1C#N the results were eIF4E-4G inh 2, EBV gp42 block 50, PABP polyA inh active, PABP1 MLLE inh 3 and eIF4H FP inh 69*.
For Cn1ccnc1C(=O)c1ccc(S(=O)(=O)N2CCCC2)cc1 the results were eIF4E-4G inh 0, EBV gp42 block -1, PABP polyA inh inactive, PABP1 MLLE inh 9 and eIF4H FP inh 8.
`O=C(O)C[C@@H]1C(=O)O[C@@H]2C(COC(=O)c3cc(O)c(O)c(O)c3)O[C@@H](OC(=O)c3cc(O)c(O)c(O)c3)[C@@H](OC(=O)c3cc(O)c(O)c4c3[C@H]1[C@H](O)C(=O)O4)[C@H]2OC(=O)c1cc(O)c(O)c(O)c1` (some centres not stated) gave eIF4E-4G inh 38*, EBV gp42 block 24, PABP polyA inh active and eIF4H FP inh 87*.
Screening ON=Cc1cccn1-c1ccccc1 returned eIF4E-4G inh 1, EBV gp42 block -21, PABP polyA inh inactive, PABP1 MLLE inh -5 and eIF4H FP inh 2.
`O=c1oc2c(CN3CCOCC3)c(O)ccc2c2c1CCC2` gave EBV gp42 block -17, PABP polyA inh inactive, PABP1 MLLE inh -4 and eIF4H FP inh 1.
Screening NC(=O)c1c(NC(=O)C2CCCO2)sc2c1CCCCC2 (configuration not stated) returned eIF4E-4G inh 12, EBV gp42 block -5, PABP polyA inh inactive, PABP1 MLLE inh 41* and eIF4H FP inh 12.
Screening COC(=O)c1ccccc1NC(=O)CSc1nc(N)cc(=O)[nH]1 returned eIF4E-4G inh 7, EBV gp42 block 3, PABP polyA inh inactive, PABP1 MLLE inh 19 and eIF4H FP inh 90*.
Screening O=C(NNC1=Nc2cccc3cccc1c23)c1ccc(Br)cc1 returned eIF4E-4G inh 3, EBV gp42 block 60*, PABP polyA inh inactive, PABP1 MLLE inh -17 and eIF4H FP inh 15.
`CC(Oc1ccccc1F)C(=O)NC1CCS(=O)(=O)C1` (configuration not stated) gave PABP polyA inh inactive, PABP1 MLLE inh 3 and eIF4H FP inh -2.
Screening Cc1ccc(NC2=C(Cl)C(=O)OC2OC(C)C)cc1 (configuration not stated) returned eIF4E-4G inh -4, EBV gp42 block -4, PABP polyA inh inconclusive, PABP1 MLLE inh 5 and eIF4H FP inh -2.
Fc1ccc(C2CCCN2Cc2nc(Cc3ccccc3F)no2)cc1 (configuration not stated) was read as eIF4E-4G inh -3, EBV gp42 block -1, PABP polyA inh inactive, PABP1 MLLE inh 2 and eIF4H FP inh -4.
`Cc1c(C(=O)Nc2ccc(F)cc2)cn2c(nc3ccccc32)c1C#N` gave eIF4E-4G inh 2, EBV gp42 block -14, PABP polyA inh inactive, PABP1 MLLE inh -27 and eIF4H FP inh 18.
`O=C1NC(=S)SC1=Cc1cccs1` gave PABP1 MLLE inh 6.
Screening COc1ccc(CCNC(=O)CCNC(=O)c2ccc(Cl)cc2)cc1OC returned eIF4E-4G inh 8, EBV gp42 block 9, PABP polyA inh inactive, PABP1 MLLE inh 10 and eIF4H FP inh -1.
`COC(=O)c1c(C)[nH]c(O)c1C=Nc1ccc(C(C)C)cc1` gave eIF4E-4G inh -10, EBV gp42 block 5, PABP polyA inh active, PABP1 MLLE inh -78 and eIF4H FP inh 85*.
`Cc1oc2c(C)c(O)ccc2c(=O)c1-c1nncn1-c1ccccc1` gave eIF4E-4G inh -4, EBV gp42 block 12, PABP polyA inh active, PABP1 MLLE inh -48 and eIF4H FP inh inconclusive.
For CCOC(=O)C1CCN(C(=O)Nc2ccc3nc(-c4ccco4)c(-c4ccco4)nc3c2)CC1 the results were eIF4E-4G inh 44*[fluorescence artefact?], EBV gp42 block 50, PABP polyA inh inactive, PABP1 MLLE inh 13 and eIF4H FP inh inconclusive.
For CN(C)S(=O)(=O)c1cccc(-n2sc3ccccc3c2=O)c1 the results were eIF4E-4G inh 56*, EBV gp42 block -4, PABP polyA inh inactive, PABP1 MLLE inh 29 and eIF4H FP inh -8.
For COc1ccc(C(=O)NC(CC(C)C)C(=O)O)cc1 (configuration not stated) the results were PABP1 MLLE inh 2.
Screening Cn1nc(Cc2n[nH]c(=S)n2C)c2ccccc2c1=O returned eIF4E-4G inh 4, EBV gp42 block -10, PABP polyA inh inactive, PABP1 MLLE inh -22 and eIF4H FP inh 6.
CC1CCCN(c2nc3ccccc3nc2C(C#N)S(=O)(=O)c2cccs2)C1 (configuration not stated) was read as eIF4E-4G inh 11, EBV gp42 block -1, PABP polyA inh inactive, PABP1 MLLE inh 51* and eIF4H FP inh 35.
`CCOC(=O)c1c(NC(=O)C(Sc2ccccc2)c2ccccc2)sc(C(=O)N(C)C)c1C` (configuration not stated) gave eIF4E-4G inh 4, EBV gp42 block 7, PABP polyA inh active, PABP1 MLLE inh 16 and eIF4H FP inh active.
Screening CCN1CCN(c2nc3c(C)cccn3c(=O)c2/C=C(\C#N)S(=O)(=O)c2ccc(C)cc2)CC1 returned eIF4E-4G inh -1, EBV gp42 block 13, PABP polyA inh inactive, PABP1 MLLE inh -3 and eIF4H FP inh 13.
